The record followed here is PubChem BioAssay (NCI).

Compounds without any hit were thinned out: in the full panel of roughly 79,000, 15% have a hit. A number with no mark means an inactive call. The source made the active and inactive calls. No stated cut-off is given here; in the data, active means growth inhibition above about 70%; inactive means the rest.

This assay is described as follows: NCI Yeast Anticancer Drug Screen. Data for the wt2 strain (AID 169).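 Further: 0% = growth of vehicle-treated yeast cultures.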 Particulars: S. cerevisiae wt2 strain growth inhibition, stronger effect = higher value. On the procedure: Growth inhibition of yeast strains with defined genetic alterations is measured as a screen for potential anti-cancer activity. Selected strains with alterations in DNA damage repair or cell cycle control were exposed to compounds and growth inhibition was measured relative to vehicle treated controls. The strain used in this assay is wt2

For the molecule `CC1=NOC(=O)/C1=C/c1ccc2c(c1)OCO2`, the growth inhibition runs as follows: (at 1.2 µM) 2%; (at 3.7 µM) 0%; (at 11.0 µM) 8%; (at 33.0 µM) 12%; (at 100.0 µM) 13%.

Turning to `CCCCCCOC(=O)NCCOC(=O)Nc1ccccc1`, the growth inhibition runs as follows: (at 1.2 µM) 1%; (at 3.7 µM) -1%; (at 11.0 µM) -1%; (at 33.0 µM) 0%; (at 100.0 µM) -2%.

In the case of `O=[N+]([O-])c1cc(F)c(F)cc1Sc1cc(F)c(F)cc1[N+](=O)[O-]`, the growth inhibition is 0% (at 1.2 µM); 12% (at 3.7 µM); 91% (active) (at 11.0 µM); 99% (active) (at 33.0 µM); 96% (active) (at 100.0 µM).

As for `CCCCOCn1c(=O)[nH]c(=O)c2cc(Br)ccc21`, the growth inhibition is -21% (at 1.2 µM); -20% (at 3.7 µM); -21% (at 11.0 µM); -19% (at 33.0 µM); 0% (at 100.0 µM).

Take `O=[N+]([O-])c1ccc2c(c1)/C(=N/N=C1c3ccccc3Cc3ccccc31)c1cc([N+](=O)[O-])cc([N+](=O)[O-])c1-2`: the growth inhibition (at 1.2 µM) is 15%; the growth inhibition (at 3.7 µM) is 41%; the growth inhibition (at 11.0 µM) is 98% (active); the growth inhibition (at 33.0 µM) is 98% (active); the growth inhibition (at 100.0 µM) was 94% (active).

On to `O=P(NC1CCCCC1)(OCc1ccccc1)OCc1ccccc1`, for which the growth inhibition by setting is: (at 1.2 µM) 1%; (at 3.7 µM) 2%; (at 11.0 µM) 2%; (at 33.0 µM) 4%; (at 100.0 µM) 8%.

For the molecule `O=C(C[n+]1ccc2ccccc2c1)c1ccc2ccccc2c1`, the growth inhibition is, setting by setting: (at 1.2 µM) -37%; (at 3.7 µM) -25%; (at 11.0 µM) -53%; (at 33.0 µM) -18%; (at 100.0 µM) 97% (active).

With `COc1cc2ccnc(-c3c4ccccc4c(N)c4c(OC)c(OC)ccc34)c2cc1OC`, the growth inhibition reads like this: (at 1.2 µM) -2%; (at 3.7 µM) -2%; (at 11.0 µM) -2%; (at 33.0 µM) 4%; (at 100.0 µM) 47%.
